Screens deposited in PubChem by several laboratories.
PAFAH1B3 FP inh – inhibitors of human PAFAH1B3. inhibition, % at 3.39 µM. AID 492972. Q15102. actives 0.28% (n = 340,000). recombinant PAFAH1B3, FP-rhodamine probe, fluorescence polarization;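 active means inhibition above the screen-wide average of all tested compounds plus 3 SD, cut at about 25% in these data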;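 further: 0% = enzyme with DMSO only and 100% = wells lacking PAFAH1B3 protein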
Target sequence (Q15102 whole entry, looked up): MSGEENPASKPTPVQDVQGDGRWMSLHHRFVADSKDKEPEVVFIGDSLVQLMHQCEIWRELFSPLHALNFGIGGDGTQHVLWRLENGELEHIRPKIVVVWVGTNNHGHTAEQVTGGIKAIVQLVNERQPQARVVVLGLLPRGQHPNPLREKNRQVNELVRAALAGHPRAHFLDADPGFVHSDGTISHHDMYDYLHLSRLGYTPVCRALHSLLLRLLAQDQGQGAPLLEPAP
PAFAH1B2 inh – blocks human PAF acetylhydrolase 1b catalytic subunit 2 | recombinant PAFAH1B2, FP-rhodamine activity probe, fluorescence polarization | AID 492953 | inhibition, % at 3.39 µM | actives 1.2% (n = 340,000);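 active means inhibition above the mean of all tested compounds plus 3 SD, cut at about 24% in these data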;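 further: 0% = enzyme with DMSO and 100% = wells lacking PAFAH1B2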
Target sequence (P68402 whole entry, looked up): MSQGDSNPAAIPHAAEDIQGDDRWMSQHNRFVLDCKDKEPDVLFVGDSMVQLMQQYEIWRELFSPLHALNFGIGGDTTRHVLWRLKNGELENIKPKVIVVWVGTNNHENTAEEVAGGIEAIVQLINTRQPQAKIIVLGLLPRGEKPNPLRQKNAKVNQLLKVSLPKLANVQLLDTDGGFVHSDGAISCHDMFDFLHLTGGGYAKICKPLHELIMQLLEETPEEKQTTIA
M18AAP inhibitor – PfM18AAP enzyme inhibition; recombinant PfM18AAP, H-Glu-NHMec fluorogenic cleavage; AID 1822; actives 1.2% (n = 290,000); inhibition, % at 7.35 µM;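 active means inhibition above the campaign mean inhibition over all tested compounds plus 3 SD, cut at about 28% in these data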;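 further: 0% = plate median of test compound wells and 100% = 2 mM ZnCl2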
PAFAH2 FP inh – inhibitors of human PAFAH2; recombinant PAFAH2, FP-rhodamine activity probe, fluorescence polarization; AID 492956; Q99487; actives 0.99% (n = 340,000); inhibition, % at 3.39 µM;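 active means inhibition above the mean over all tested compounds plus 3 SD, cut at about 30% in these data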;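 further: inhibitors block probe labeling of enzyme so polarization drops; 0% = enzyme with DMSO and 100% = wells lacking PAFAH2 protein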
pPAFAH FP inh – inhibitors of human plasma PAF acetylhydrolase (pPAFAH); inhibition, % at 3.39 µM; Q13093; recombinant pPAFAH, FP-rhodamine probe fluorescence polarization; AID 463082; actives 1.5% (n = 330,000);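 active means inhibition above the mean inhibition across the screen plus 3 SD, cut at about 25% in these data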;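 further: inhibitors block binding of the rhodamine activity-based probe so polarization drops; 0% = enzyme with DMSO and 100% = wells lacking pPAFAH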
DSG3 Ab inh – inhibitors of pemphigus antibody binding to human desmoglein-3 | P32926 | DSG3-coupled beads, scFv-anti-DSG3-GFP binding, flow cytometry; hits give low values | binding (percent of control), % at 10 µM | actives 0.48% (n = 310,000);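 active means binding more than 3 SD below its plate's average and above zero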;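 further: hits lower antibody fragment binding to DSG3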
An asterisk follows results filed as active; x = not tested or not shown. Hits are enriched below; roughly 3.8% of the tested compounds scored in any of these assays.

SMILES	PAFAH1B3 FP inh	PAFAH1B2 inh	M18AAP inhibitor	PAFAH2 FP inh	pPAFAH FP inh	DSG3 Ab inh
Cc1ccc(CSC2=NCCN2C(=O)c2ccc(S(=O)(=O)N(C)C)cc2)cc1	2	4	11	10	2	102
CC1=CC(=O)C=C/C1=C(/c1ccc(O)cc1C)c1ccccc1S(=O)(=O)O	2	26*	x	-1	17	103
CCc1ccc(/C=C2\SC(=S)N(CCCC(=O)Nc3ccccn3)C2=O)cc1	-7	-6	4	-21	3	107
O=C(NNc1cc(Cl)ccc1Cl)c1c(F)cccc1Cl	1	2	19	-12	0	114
CCN(CC)c1ccc(NC(=O)C2CCCN(S(=O)(=O)c3cccnc3)C2)c(C)c1 (stereo unspecified)	5	-1	28*	1	1	111
CN1CCn2cnc(C(=O)NCCCCCNC(=O)OC(C)(C)C)c2C1=O	x	x	x	x	x	99
CC(C)CC(=O)NNC(=S)Nc1ccc(S(N)(=O)=O)cc1	4	2	29*	6	2	95
c1ccc(NCCC2OCC3(CO2)COC(CCNc2ccccc2)OC3)cc1 (stereo unspecified)	-2	4	x	6	x	x
CCN(C(=O)CSc1cc(C)c2ccccc2n1)C1CCS(=O)(=O)C1 (stereo unspecified)	4	3	-5	-2	4	104
CCOC(=O)N1CCN(S(=O)(=O)c2ccc(C(=O)NNc3nc4cc(C)cc(C)c4s3)cc2)CC1	16	2	15	14	28*	95
COC(=O)c1cc(NCc2c(F)cccc2Cl)ccc1N1CCOCC1	6	-2	9	3	30*	103
Cc1ccc(C)c2[nH]c(=O)c(CN(Cc3ccc4c(c3)OCO4)Cc3nnnn3Cc3ccco3)cc12	6	4	32*	4	1	107
CCCCOC(=O)c1ccc(NS(=O)(=O)c2cc(-c3nnnn3CC)ccc2OC)cc1	9	6	-1	0	28*	102
Cc1ccccc1NS(=O)(=O)c1ccc(C(=O)NCC(c2ccco2)N2CCCCC2)cc1 (stereo unspecified)	-1	6	x	-1	34*	94
Cc1cccc(-c2nnc(-c3cccc4ccccc34)o2)c1	3	-4	x	-6	x	85
O=C(NC(=S)Nc1ccc(N2CCOCC2)cc1)c1ccc(Cl)cc1	6	1	7	6	1	73*
CC1(C)Cc2c(cnn2-c2cccc(F)c2)C(NC(=O)CN2CCCC2=O)C1 (stereo unspecified)	-2	-1	-3	1	4	x
Cc1ccc(-c2nn(CCC(=O)NN3CCOCC3)c(=O)c3ccccc23)cc1	x	x	-4	x	-1	107
COc1ccc(NS(=O)(=O)c2cccc(C(=O)NNC(=O)CNC(=O)c3ccccc3Cl)c2)cc1	4	-4	x	-7	x	107
O=C(COC(=O)C1CCC1)Nc1cccc(Cl)c1	-2	0	x	3	0	88
N=C1/C(=C/c2ccc(OCc3ccccc3)cc2)C(=O)N=C2SC(CC(=O)N3CCOCC3)=NN12	-2	28*	2	-2	9	100
CC1(C)CC(=O)C(CO)=C(c2cccc3ccccc23)C1=O	21	3	x	0	-5	100
CC(C(=O)O)N1C(=O)C2C3CC(C2C1=O)C1C(c2ccccc2)c2sc(=O)[nH]c2SC31 (stereo unspecified)	1	55*	22	3	1	102
Cc1ccc(C)c(NC(=O)COC(=O)c2ccc(S(=O)(=O)N3CCCC3)cc2)c1	x	x	x	x	x	96
CCc1ccc2oc(=O)cc(CN3CCN(Cc4ccccc4)CC3)c2c1	7	4	14	1	-1	93
SMILES	PAFAH1B3 FP inh	PAFAH1B2 inh	M18AAP inhibitor	PAFAH2 FP inh	pPAFAH FP inh	DSG3 Ab inh
CC(C)C(=O)NC(c1ccccc1)c1cc([N+](=O)[O-])c2cccnc2c1O (stereo unspecified)	-4	0	22	9	34*	x
N#Cc1c(-c2c(Cl)cccc2Cl)noc1/C=C/Nc1ccc(C(=O)O)cc1	-8	-2	4	22	25*	109
O=C(C[C@H]1C/C=C\C[C@@H](Cc2ccc(F)cc2)C(=O)OC[C@H]2CCCN2C1=O)N[C@@H](CO)Cc1ccccc1	2	35*	x	-3	7	x
COc1ccc(CCNC(=O)CCC(=O)N2CCOc3ccccc32)cc1OC	2	2	-2	3	-1	98
O=C(COC(=O)Cc1ccc(Br)cc1)NC1CCCCC1	5	10	-6	5	30*	114
COc1ccc2c(c1)c(=O)oc1cc(OCC(=O)NCC3CCC(C(=O)O)CC3)ccc12 (stereo unspecified)	10	-3	1	3	2	-19*
COc1ccc(C(=O)OCC(=O)Nc2ccc(F)c(F)c2)cc1OC	3	-2	-2	82*	30*	x
